TWEAK Fn14 block: blocks TWEAK-Fn14 interaction in a reporter cell assay; hit rate 2% among 360,000; AID 1159606; TWEAK-stimulated Fn14 reporter cells, luciferase luminescence, 8 h; inhibition, % at 10 µM; in the data active means inhibition above about 50%
EWS-Fli inh: inhibitors of EWS/Fli oncoprotein transcriptional activity; hit rate 0.67% among 350,000; inhibition, % at 12.6 µM; AID 651661; A673 NR0B1-luciferase reporter, viability-normalised;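 active means mean inhibition of at least 50% after viability correction, with every replicate also passing that limit; inconclusive means mean reaches 50% but only one of two replicates passes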;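 further: firefly luciferase signal divided by Alamar Blue viability fluorescence both relative to DMSO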
TROY NFkB inh: blocks TROY-dependent signaling in reporter cells. Q293 LMP1-TROYcd NF-kB luciferase reporter, 4 h. inhibition, % at 10 µM. hit rate 0.98% among 360,000. AID 1347056;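 active means compounds whose plate-normalised and pattern-corrected inhibition of the luciferase reporter signal at the single screening dose is 50% or more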
PAX8 inh HTS: lowers PAX8-driven luciferase in RMG-I cells. hit rate 1.2% among 360,000. RMG-I TPO-luciferase reporter, SteadyGlo, 24 h. inhibition, % at 12.6 µM;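 active means mean replicate inhibition at least 60% with every replicate also reaching 60%; inconclusive means only one of the two criteria is met; inactive means mean below 60% and not all replicates reaching 60%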;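 further: luciferase light reporting Pax8 driven TPO promoter activity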
LGR2 inh: Drosophila LGR2 receptor signaling inhibition; HEK293 LGR2, CRE-luciferase, bursicon-stimulated, 4 h; inhibition, % at 9.99 µM; hit rate 0.35% among 380,000; AID 720647;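 active means drop in luminescence signal, shown as inhibition above about 50% in the replicate tests, limit read from the data, passing the limit was not always enough; inconclusive means probably only some replicates passing the limit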;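 further: agonist challenge used bursicon conditioned medium at about half maximal strength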
Each line names hits and unclear results; the compound was inactive in the other large screens. Compounds with a hit are over-represented: about 2.8% of the library has one in this group of screens.

CC(C)(C)n1[nH]c2c3c(ccc2c1=O)C(=O)c1ccccc1C3=O	TWEAK Fn14 block 64 (no result: EWS-Fli inh, LGR2 inh)
COc1ccc(S(=O)(=O)Nc2ccc3c(c2)C(=O)N([C@H](C)CO)C[C@H](C)[C@H](CN(C)Cc2ccncc2)OCCCC[C@@H](C)O3)cc1	none (no result: TWEAK Fn14 block, TROY NFkB inh)
C/C(=N\OC(=O)Nc1ccc(Cl)cc1)c1ccc(F)c(F)c1	none
COc1ccc(CN(C)C[C@H]2Oc3c(NS(=O)(=O)c4ccc(F)cc4)cccc3C(=O)N([C@H](C)CO)C[C@H]2C)cc1	none (no result: TWEAK Fn14 block, TROY NFkB inh)
Cc1ccc(NC(=O)/C(Cl)=C\c2ccccc2)cc1	none
O=C(NC1CCC1)[C@@H]1[C@@H](CO)[C@@H]2Cn3c(ccc(-c4ccccc4)c3=O)[C@@H]2N1CCc1ccccc1	none (no result: TWEAK Fn14 block, TROY NFkB inh)
Cc1noc(C)c1S(=O)(=O)Nc1ccc2c(c1)CC(=O)N([C@@H](C)CO)C[C@@H](C)[C@H](CN(C)Cc1ccc(C(=O)O)cc1)O2	none (no result: TWEAK Fn14 block, TROY NFkB inh)
Cc1ccc(Sc2c(C=O)c3ccccc3n2C)cc1	TWEAK Fn14 block 69, TROY NFkB inh 52 (no result: EWS-Fli inh, PAX8 inh HTS, LGR2 inh)
COc1ccc(C(C#N)=C2C=C(Cl)C(=NO)C=C2Cl)cc1	TWEAK Fn14 block 75
O=C1NC[C@@H](c2ccccc2)OC(=O)[C@H](Cc2ccc(F)cc2)C/C=C\C[C@H]1CC(=O)N(CCO)Cc1ccccc1	none
CC(C)NC(=O)N1[C@H](CO)[C@@H]2c3ccccc3N(C(=O)c3ccncc3)C[C@@H]21	none (no result: TWEAK Fn14 block, TROY NFkB inh)
CC(=O)c1cccc(NC(=O)COC(=O)COc2c(Cl)cc(Cl)c3ccc(C)nc23)c1	TWEAK Fn14 block 63 (no result: LGR2 inh)
CN1c2ccc(C3=CCCCC3)cc2[C@H]2[C@H](CCN2C(=O)C2CCC2)[C@@H]1CO	PAX8 inh HTS 69 (no result: TWEAK Fn14 block, TROY NFkB inh)
CCCC(NS(=O)(=O)c1ccc(-c2ccc(=O)[nH]n2)s1)c1cccs1 (configuration not stated)	TWEAK Fn14 block 58.0 (no result: EWS-Fli inh)
CN(C)C(=O)c1cc([N+](=O)[O-])cc([N+](=O)[O-])c1N(C)C	TWEAK Fn14 block 107 (no result: EWS-Fli inh, PAX8 inh HTS, LGR2 inh)
O=C(c1ccc(F)cc1)N1C[C@@H]2N[C@H](C1)C2c1ccc(-c2ccccc2F)cc1 (some centres not stated)	none (no result: TWEAK Fn14 block, TROY NFkB inh)
COc1cc(O)c(CC=C(C)C)c(O)c1C(=O)CCc1ccc(O)cc1	TWEAK Fn14 block 81.2, TROY NFkB inh 70.8 (no result: PAX8 inh HTS)
C[C@@H]1CN([C@@H](C)CO)C(=O)c2cc(NC(=O)c3ccccc3)ccc2O[C@@H](C)CCCCO[C@@H]1CN(C)Cc1ccncc1	none (no result: TWEAK Fn14 block, TROY NFkB inh)
O=C(C[C@H]1CC[C@@H]2[C@H](COC[C@H](O)CN2Cc2ccccc2)O1)NCCCN1CCOCC1	none (no result: TWEAK Fn14 block, TROY NFkB inh)
CC(=O)Oc1ccc(OC(C)=O)c(SCCCCCCl)c1	TWEAK Fn14 block 76, EWS-Fli inh 54
COC(=O)N1C(=O)[C@@](c2ccc(OC)cc2)(C(C)C)N1C(=O)OC	TWEAK Fn14 block 57 (no result: EWS-Fli inh, PAX8 inh HTS)
CC(=O)OCC1=C[C@@H]2OC(=O)C3=CO[C@@H](O[C@@H]4O[C@H](CO)[C@@H](O)[C@H](O)[C@H]4O)[C@H]1[C@@H]32	none
CCOCCNC(=O)c1ccccc1C(=O)NCCOCC	none (no result: EWS-Fli inh, LGR2 inh)
CCNC(=O)c1cc2c(c(-c3cccc(-c4ccncc4)c3)n1)[C@H](CCO)N(S(=O)(=O)CC)C2	EWS-Fli inh 55 (no result: TWEAK Fn14 block, TROY NFkB inh, PAX8 inh HTS)
CC(=O)Nc1cccc(-c2csc(C(C)(O)c3cccc(F)c3)n2)c1 (configuration not stated)	none
COc1ccc(/C=N/Nc2ncc(-c3ccccc3)cn2)c(OC)c1	none (no result: EWS-Fli inh, PAX8 inh HTS, LGR2 inh)
CO[C@H]1CN(C)C(=O)c2cc(NC(=O)C3CC3)ccc2OC[C@@H](C)N(C(=O)c2ccccc2)C[C@H]1C	none (no result: TWEAK Fn14 block, TROY NFkB inh)
COc1cccc(S(=O)(=O)N[C@@H]2CC[C@H](CCn3cc(-c4ccccc4)nn3)O[C@@H]2CO)c1	EWS-Fli inh 53 (no result: TWEAK Fn14 block, TROY NFkB inh)
COc1ccc(S(=O)(=O)N(C)C[C@H]2OCCCC[C@@H](C)Oc3ccc(NS(=O)(=O)c4cccs4)cc3C(=O)N([C@@H](C)CO)C[C@@H]2C)cc1	none (no result: TWEAK Fn14 block, TROY NFkB inh)
O=C(CCCl)Nc1nc2c(s1)CCc1ccccc1-2	none
C[C@@H]1CN([C@H](C)CO)C(=O)c2cc(NC(=O)CCC(F)(F)F)ccc2O[C@@H](C)CCCCO[C@@H]1CN(C)S(=O)(=O)c1ccc(F)cc1	none (no result: TWEAK Fn14 block, TROY NFkB inh)
